High-throughput results (PubChem)
ALDH1A1 block: ALDH1A1 (human) enzyme inhibition. Potency, µM (highest dose often 75.3 µM), actives largely listed as inhibitors. P00352. actives 7.3% (n = 220,000). Purified ALDH1A1, NADH fluorescence, propionaldehyde substrate
Target sequence (P00352 whole entry, looked up): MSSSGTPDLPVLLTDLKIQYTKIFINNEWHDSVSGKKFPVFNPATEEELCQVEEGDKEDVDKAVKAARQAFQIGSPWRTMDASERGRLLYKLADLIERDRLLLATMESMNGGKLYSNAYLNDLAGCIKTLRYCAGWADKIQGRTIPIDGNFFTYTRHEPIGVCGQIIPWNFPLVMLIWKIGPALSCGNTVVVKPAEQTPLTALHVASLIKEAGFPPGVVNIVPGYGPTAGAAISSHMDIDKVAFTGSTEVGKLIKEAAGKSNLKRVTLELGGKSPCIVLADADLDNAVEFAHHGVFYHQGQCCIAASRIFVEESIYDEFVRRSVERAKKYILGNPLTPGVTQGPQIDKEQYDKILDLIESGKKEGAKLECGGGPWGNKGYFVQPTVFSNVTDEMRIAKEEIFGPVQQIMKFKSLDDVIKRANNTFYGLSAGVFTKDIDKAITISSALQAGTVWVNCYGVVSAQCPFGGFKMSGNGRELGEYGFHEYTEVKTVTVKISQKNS
HPGD inh: inhibitors of human 15-hydroxyprostaglandin dehydrogenase (HPGD); P15428; Potency, µM, actives largely listed as inhibitors; AID 894; purified HPGD, NADH fluorescence kinetic, PGE2 substrate; actives 4.3% (n = 150,000)
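NADH formation kinetics: reaction with 30 uM PGE2 and 1 mM NAD+ (final), 20 nM enzyme, Tris-HCl pH 8 with Tween 20, after 15 min compound preincubation at room temperature. Fluorescence change, last versus first of five reads.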
HTT aggregate: mutant huntingtin aggregation inhibition. AID 1688. PC12 HttQ103-GFP aggregates, Acumen cytometry, 40 h. Potency, µM (series often up to 46.1 µM), hits mostly inhibitors. actives 1.1% (n = 220,000); active means well fitted curve in the direction sought with a large enough effect; inconclusive means small, poorly fitted or top-dose-only effect, or another doubt; inactive means no such curve, though single readings can be large; an effect the other way counts as inactive or inconclusive; further: nearly all actives have a fitted effect of over 60% in size
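Aggregates are detected as GFP objects 1–25 µm with signal 6 STDEV over background in lysates of induced PC12 cells. These carry Huntingtin exon 1 with 103 glutamines fused to GFP under an ecdysone promoter; compounds titrated.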
HTT ATP protect: Huntington cell model cytoprotection by ATP luminescence | Potency, µM (doses to about 56.4 µM), actives largely listed as activators | PC12 HTT-Q103 induced, cytoprotection, ATP luminescence, 40 h | AID 1471 | actives 0.14% (n = 230,000); active means well fitted curve in the direction sought with a large enough effect; inconclusive means small, poorly fitted or top-dose-only effect, or another doubt; inactive means no such curve, though single readings can be large; an effect the other way counts as inactive or inconclusive; further: nearly all actives have a fitted effect of over 45% in size
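Stable PC12 Q103-GFP cells in serum-supplemented, phenol red-free DMEM; induction by tebufenozide at 100 nM final; compound dose series; cell viability quantified luminescently from ATP.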
Lamin A splicing: LMNA splicing modulation | HeLa LMNA splicing GFP/RFP minigene ratio, 48 h | Potency, µM (series often up to 46.1 µM), actives largely listed as inhibitors | actives 0.01% (n = 200,000) | AID 1487; active means well fitted inhibition curve with a large enough effect in the signal ratio, with a control signal flat, not every such curve was filed as active; inconclusive means small, poorly fitted or top-dose-only effect, or effect the other way, or a change in a side signal; the % refers to the signal ratio
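Read-out is the ratio of GFP to DsRed2 object intensity, acquired by 488 nm laser-scanning cytometry on HeLa lamin A-EGFP minigene reporter cells. Compound incubation 48 hrs at 37 °C in Opti-MEM with 2% FBS; DMSO 0.5% final.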
KDM4E inh: blocks human JMJD2E demethylase activity; Potency, µM (doses to about 57.1 µM), actives largely listed as inhibitors; actives 1.6% (n = 230,000); AID 2147; B2RXH2; JMJD2E catalytic domain, FDH-coupled NADH fluorescence (FDH is formaldehyde dehydrogenase); further: nearly all actives have a fitted effect of over 50% in size
Hits are given with their value; - = inactive; ? = inconclusive; . = no result given; [ ] = dose if it differs, or a comment. Shown are actives, neighbours in structure and some others; about 9.2% of the full set was active somewhere. Unless noted, the call rests on the fitted dose curve; in most records, active means well fitted inhibition curve with a large enough effect (not every such curve was filed as active); inconclusive means small, poorly fitted or top-dose-only effect, or another doubt; inactive means no such curve, though single readings can be large or run the other way.

SMILES | ALDH1A1 block | HPGD inh | HTT aggregate | HTT ATP protect | Lamin A splicing | KDM4E inh
C/C(N)=C(/C#N)C(=O)CSc1nc(C2CCCCC2)n(-c2ccccc2)n1 | 32µM | - | - | - | - | -
CCCCCCn1c(SCC(=O)OC)nc2c1c(=O)[nH]c(=O)n2C | 3.5µM | 7.9µM | - | -[10 µM] | - | -
O=C(c1ccccc1)N1CCN(c2nc3ccc([N+](=O)[O-])cc3s2)CC1 | 10µM | . | - | - | . | -
O=C(Nc1cccc(OC(F)(F)F)c1)c1ccc(Br)o1 | 22.4µM | 25.1µM | ? | - | ? | -
COc1ccc(OC)c(NC(=O)c2cc(S(=O)(=O)NCCc3ccc(Cl)cc3)ccc2F)c1 | . | . | . | . | - | .
COc1cccc(N=Nc2c(N)[nH]n3c(=O)cc(-c4ccccc4)nc23)c1 | - | - | 10µM | - | - | -
COC(=O)/C=C/c1cccc([C@H]2[C@@H]3C=CC[C@@H](C)[C@@H]3C(=O)N2Cc2ccccc2)c1 | ? | - | . | . | . | .
COc1ccc(C=Nc2c(O)ccc3ccccc23)cc1OC | ? | - | . | -[10 µM] | . | .
CCOC(=O)c1cnc(SCC(=O)c2ccc(C)cc2)nc1N | - | - | - | -[1.9 µM] | - | -
O=C(NNS(=O)(=O)c1ccccc1)c1cccnc1 | -[13.5 µM] | - | -[9.22 µM] | -[10 µM] | . | -
CCc1c(O)cc2n(c1=O)-c1ccc(Cl)cc1C2(C)C | 28.2µM | - | - | -[10 µM] | ? | -
Cc1cccc(NC(=O)CN2C(=O)N/C(=C\c3ccc(-c4cccc(C(=O)O)c4)o3)C2=O)c1 | . | . | -[9.22 µM] | -[10 µM] | . | ?
Cc1ccc(Cl)cc1NC(=O)c1cc(CN2CCCC2)on1 | . | . | . | . | - | .
CC1C(=O)C(=O)C=CN1C (configuration not stated) | . | . | - | - | . | .
Cc1ccc(C(=O)NCC(=O)OCc2cc(=O)n3nc(C4CCCCC4)sc3n2)cc1 | . | . | . | . | - | .
Cc1ccc(C)c(NC(=O)CS(=O)(=O)c2cccc3nsnc23)c1 | - | . | - | - | - | -
Cc1ccc(CNC(=O)CN2CCCN(Cc3ccc(F)cc3)S2(=O)=O)cc1 | . | . | . | . | - | .
COC(=O)C1=C(O)/C(=C\c2cc(C)n(-c3ccccc3F)c2C)N=C1C | 11.2µM | . | - | ? | . | 22.4µM
c1ccc(Nc2nc3ccccc3[nH]2)nc1 | ? | 32µM | - | - | - | -
CCOC(=O)c1ccc(Cl)c(NC(=O)c2ccc(-c3ccccc3)cc2)c1 | - | - | - | - | - | -
COC(=O)c1ccc(OC)c(CN2C(=O)N(c3ccc(C(C)=O)cc3)S(=O)(=O)c3ccccc32)c1 | . | . | . | . | - | .
O=C(c1ccc(CNS(=O)(=O)c2ccc(Br)cc2)cc1)N1CCCC1 | ? | . | - | - | . | -
O=C(CSc1nc2scc(-c3ccccc3)c2c(=O)[nH]1)N1CCCCC1 | 1.78µM | . | - | . | . | -
Cc1cccc(CCNC(=O)CN(C)S(=O)(=O)c2ccc3c(c2)c(=O)n(C)c(=O)n3C)c1 | - | - | - | - | - | -
COc1cc(C=O)ccc1OCCSc1ccc(C)cc1 | ? | 17.8µM | - | -[10 µM] | - | -
SMILES | ALDH1A1 block | HPGD inh | HTT aggregate | HTT ATP protect | Lamin A splicing | KDM4E inh
O=C(/C=C/NCC(=O)c1ccccc1)c1ccc(Br)cc1 | 7.9µM | - | - | -[10 µM] | - | -
CCOC(=O)N1CCN(C(=O)c2ccc(CS(=O)(=O)c3ccccc3OC)o2)CC1 | - | - | - | -[0.074 µM] | - | -
Cc1nn(C)c2c1c(C(F)(F)F)cc(=O)n2CC(=O)N1CCCCC1 | . | . | . | . | - | .
CCOc1cc2c(cc1/C=C1/NC(=O)N(CC(=O)OC)C1=O)OCO2 | 11µM | . | - | - | . | ?
Cc1ccc(N2CSC3=C(C#N)C(c4cccs4)CC(=O)N3C2)cc1 (configuration not stated) | 8.91µM | 7.94µM | - | - | - | ?
Cc1ccc(CN/C=C/C(=O)c2ccc(Br)cc2)cc1 | 16µM | ? | - | - | ? | -
CCOC(=O)c1c(-c2ccc(OC)cc2)csc1/N=C/C1C(=O)CCCC1=O | 5µM | . | ? | - | - | -
CC(=O)NC(Cc1c[nH]c2ccccc12)C(=O)OCC(=O)Nc1ccc2c(c1)OCO2 (configuration not stated) | 5µM | - | - | -[4.97 µM] | - | -
CCNc1nc(-c2ccc(OC(F)F)cc2)c(C)s1 | ? | . | - | - | . | -
